Screening data deposited in PubChem BioAssay by National Center for Advancing Translational Sciences (NCATS).
Compounds with a hit are over-represented: about 2.6% of the library has one in this group of screens.
pS6 MEF inh: Acumen qHTS Assay for Inhibitors of the mTORC1 Signaling Pathway in MEF (Tsc2-/-, p53-/-) Cells: Sytravon; Tsc2-/- p53-/- MEF, phospho-rpS6 immunofluorescence/PI, 24 h; Potency, µM (doses to about 38.3 µM), hits mostly inhibitors; 44,000 compounds, 0.78% hits; also: nearly all actives have a fitted effect of over 50% in size
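Readout is phospho-S6 Alexa 488 signal normalized to PI per well, reported as % active cells with thresholds set from rapamycin (7.5 nM) and DMSO controls. Cells: Tsc2-/-, p53-/- MEFs, 24 hrs compound at 37 C; PI cell number serves as viability.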
PMP22 txn: Cell-based coincidence reporter assay to measure PMP22 gene transcription in S16 Pmp22-F2sN cells - Primary screen. AID 1508649, 2021. Potency, µM (titrated, usually from 57.5 µM), hits mostly inhibitors. 43,000 compounds, 2% hits. S16 Pmp22-F2sN Schwann cells, FLuc/NLuc coincidence luminescence, 24 h; active = clear falling dose curves in both reporters; inconclusive = both reporters move, but less clearly or upward; inactive = either reporter flat; the % is the NLuc reporter signal
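Transcriptional readout in edited S16(c9) cells: two luciferases reported from the Pmp22 locus, measured in turn after 24 h compound incubation.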
OvCa metastasis: Primary qHTS assay for Inhibitors of ovarian cancer metastasis using an organotypic tumor microenvironment (TME) model; SKOV3ip1-GFP adhesion/invasion on 3D omental model, fluorescence; Potency, µM (top dose mostly 45.8 µM), usual class: inhibitors; 46,000 compounds, 0.1% hits; AID 1963576, 2024; also: nearly all actives have a fitted effect of over 65% in size
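qHTS, 4-pt dose (0.36-46 umol/L); SKOV3ip1-GFP, 1,200 cells/well, no FBS; primary omental fibroblast/mesothelial co-culture 48 h pre-grown; 2 h RT + 16 h 37 C; PBS wash, 4% PFA; GFP count 488/509 nm.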
S16 F2sN tox: Cell viability qHTS assay in S16 Pmp22-F2sN cells; S16 Pmp22-F2sN Schwann cells (luciferase reporters placed in the Pmp22 gene) viability, CellTiter-Glo, 24 h; Potency, µM (titrated, usually from 57.5 µM), most hits filed as cytotoxic; 43,000 compounds, 0.48% hits; also: nearly all actives have a fitted effect of over 65% in size
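S16 Schwann cells carrying the Pmp22-F2sN reporter, seeded in 1536-well format, were exposed to library compounds for 24 h at 37C. Viability was read as CellTiter-Glo luminescence after 15 min at room temperature.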
GALC G270D act: A Novel Cell-Based Assay to Identify Small Molecules for B -Galactocerebrosidase; 45,000 compounds, 0.1% hits; P54803; AID 1159614, 2016; 145M-Twi-hGALC-G270D cells (Twitcher mouse brain line with human GALC G270D), HMU-beta-Gal fluorescence, 48 h; Potency, µM (highest dose often 57.5 µM), usual class: activators; also: nearly all actives have a fitted effect of over 65% in size
Target sequence (P54803 whole entry G286D): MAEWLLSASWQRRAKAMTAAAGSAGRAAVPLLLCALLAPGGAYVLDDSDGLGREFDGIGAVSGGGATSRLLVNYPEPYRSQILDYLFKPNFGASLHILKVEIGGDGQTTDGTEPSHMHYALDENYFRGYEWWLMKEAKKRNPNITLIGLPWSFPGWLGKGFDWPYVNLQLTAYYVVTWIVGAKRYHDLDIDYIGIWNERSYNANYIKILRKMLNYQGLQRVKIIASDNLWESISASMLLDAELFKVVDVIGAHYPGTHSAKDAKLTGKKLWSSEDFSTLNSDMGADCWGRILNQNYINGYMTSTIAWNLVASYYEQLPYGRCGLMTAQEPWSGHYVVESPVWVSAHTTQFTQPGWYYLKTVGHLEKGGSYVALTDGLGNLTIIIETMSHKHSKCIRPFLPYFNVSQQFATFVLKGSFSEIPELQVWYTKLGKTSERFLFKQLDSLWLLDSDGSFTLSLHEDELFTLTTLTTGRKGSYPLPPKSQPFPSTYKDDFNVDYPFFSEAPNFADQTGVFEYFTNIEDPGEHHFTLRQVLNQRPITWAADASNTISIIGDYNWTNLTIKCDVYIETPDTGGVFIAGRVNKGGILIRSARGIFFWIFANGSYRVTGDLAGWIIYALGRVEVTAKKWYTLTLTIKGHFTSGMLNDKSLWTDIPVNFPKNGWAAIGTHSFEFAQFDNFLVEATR
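Mutant human GALC (G270D), stably expressed in a Twitcher mouse brain cell line lacking endogenous GALC, is measured in live-treated cells via 6-hexadecanoylamino-4-methylumbelliferyl-β-galactoside hydrolysis (0.1 mM final, pH 5.2) with fluorescent detection.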
NLuc saturating: Biochemical NLuc saturation counterscreen for small molecule modulators of PMP22 gene expression - Nano-Glo assay; shares compounds with PMP22 txn; Secreted NLuc enzyme (filtered S16 cell medium), Nano-Glo luminescence; Potency, µM (highest dose often 57.5 µM), actives largely listed as inhibitors; 690 compounds, 4% hits
NLuc Km ctr: Biochemical coelenterazine-based NLuc counterscreen for small molecule modulators of PMP22 gene expression - Km assay. shares compounds with PMP22 txn. AID 1508639, 2021. Potency, µM (doses to about 57.5 µM), usual class: inhibitors. secreted NLuc enzyme, coelenterazine luminescence, Km conditions. 690 compounds, 5% hits
FLuc ctr PMP22: Biochemical FLuc counterscreen for small molecule modulators of PMP22 gene expression. shares compounds with PMP22 txn. purified P. pyralis FLuc, luminescence, 10 min. Potency, µM (top dose mostly 57.5 µM), usual class: inhibitors. 690 tested, under 10 active. AID 1508640, 2021
S16 viab conf: Cell viability qHTS assay in S16 Pmp22-F2sN cells - Confirmatory screen. shares compounds with PMP22 txn. S16 Schwann cells viability, CellTiter-Glo ATP luminescence, 24 h. Potency, µM (top dose mostly 57.5 µM), most hits filed as cytotoxic. 690 compounds, 7% hits. AID 1508641, 2021
PMP22 txn cnf: Cell-based coincidence reporter assay to measure PMP22 gene transcription in S16 Pmp22-F2sN cells - Confirmatory screen; 690 compounds, 22% hits; Potency, µM (series often up to 57.5 µM), most hits filed as inhibitors; AID 1508646, 2021; S16 Schwann cells Pmp22-F2sN, dual luciferase, 24 h; shares compounds with PMP22 txn; active = clear falling dose curves in both reporters; inconclusive = both reporters move, but less clearly or upward; inactive = either reporter flat; the % is the FLuc reporter signal
PMP22 prot conf: Cell-based HiBiT reporter assay to measure PMP22 protein expression in S16 Pmp22-HiBiT cells - Confirmatory screen | AID 1508647, 2021 | 95 tested, under 10 active | shares compounds with PMP22 txn | Potency, µM (doses to about 27.9 µM), usual class: inhibitors | S16 Schwann cells Pmp22-HiBiT, luminescence, 48 h
Numbers stand for hits; . = inactive; ? = inconclusive; / = no result shown. Unless noted, calls follow the shape of the dose curve; as a rule, active = well fitted curve in the direction sought with a large enough effect; inconclusive = small, poorly fitted or top-dose-only effect, or another doubt; inactive = no such curve, though single readings can be large; an effect the other way counts as inactive or inconclusive.

SMILES | pS6 MEF inh | PMP22 txn | OvCa metastasis | S16 F2sN tox | GALC G270D act | NLuc saturating | NLuc Km ctr | FLuc ctr PMP22 | S16 viab conf | PMP22 txn cnf | others
Cc1c(C(=O)Nc2ccc(F)cc2)oc2ccc(S(=O)(=O)N3CCCCCC3)cc12 | . | 15µM | . | . | . | . | . | . | . | .
CC(C)c1ccc(Nc2c(-c3ccccc3O)nc3cnccn23)cc1 | . | ? | . | . | . | / | / | / | / | /
CC1COC2(CCN(c3nc(=O)c4cc(C(F)(F)F)cc([N+](=O)[O-])c4s3)CC2)O1 (centres undefined) | / | / | . | / | / | / | / | / | / | /
Cc1ccc(NC(=O)c2oc3ccc(S(=O)(=O)N4CCCCC4)cc3c2C)cc1C | . | . | . | . | . | / | / | / | / | /
CCCSc1ncc(Cl)c(C(=O)Nc2ccc(S(=O)(=O)N3CCC(C)CC3)cc2)n1 | . | ? | . | . | . | / | / | / | / | /
Cc1ccc(NC(=O)CSc2nc3n[nH]c(C)c3c(=N)n2-c2ccccc2C)cc1C | . | 17µM | . | . | . | ? | ? | . | . | .
Cc1ccc(CNC(=O)c2ccc(Cn3c(=O)c4ccccc4n(CC(=O)Nc4c(C)cc(C)cc4C)c3=O)cc2)cc1 | . | 16µM | . | ? | . | . | . | . | ? | 7.89µM | PMP22 prot conf=?
CC1=Nc2cc(C(=O)NC3CCCC3)ccc2Sc2ccc(Br)cc21 | ? | ? | . | . | . | / | / | / | / | /
Cc1ccc(NC(=O)N(Cc2cn(C)c3ccccc23)C2CCCCC2)cc1C | . | 11µM | . | ? | . | 14µM | ? | ? | . | ?
CCc1ccc2oc(-c3cccc(NC(=O)c4cc5ccccc5o4)c3)nc2c1 | ? | . | . | . | . | / | / | / | / | /
CNC1[C@H](O)C(O[C@@H]2C(O)C(O[C@H]3O[C@H]([C@@H](C)NC)CC[C@H]3N)[C@@H](N)C[C@H]2N)OC[C@]1(C)O (some centres undefined) | / | / | . | / | / | / | / | / | / | /
CC(C)(C)Cn1c(N)nc2ccc(-c3[nH]c(C(C)(C)C)nc3-c3ccc(F)cc3)nc21 | / | / | . | / | / | / | / | / | / | /
Cc1cc(Nc2cccc(Br)c2)n2c(nc3ccccc32)c1C#N | . | 8.97µM | . | ? | . | . | ? | . | . | ?
Cc1ccc(-n2nc3c(N4CCC(C(=O)NCCC(C)C)CC4)nnc(C)c3c2C)cc1 | . | 6.2µM | . | . | . | . | . | . | . | ?
COc1ccc(CC(=O)Nc2sc3c(c2C(=O)Nc2cccc(C)c2)CCCCC3)cc1 | 9.3µM | 10µM | . | 25µM | . | . | . | . | ? | ?
Cc1ccc(F)cc1NC(=O)CSc1nc(-c2cccs2)cc(C(F)(F)F)n1 | ? | 14µM | . | . | . | . | . | . | . | .
Cc1ccc(-n2nc3c(N4CCC(C(=O)NCCc5ccccc5C)CC4)nnc(C)c3c2C)cc1 | . | 9.5µM | ? | ? | . | . | . | . | 24µM | ?
CN(C)c1nc(Cc2ccc(NC(=O)c3ccc4ccccc4c3)cc2)nc(Cl)c1CC(=O)O | / | / | . | / | / | / | / | / | / | /
CCCC1=Nc2cc(C(=O)NCCc3ccc(OCC)cc3)ccc2Sc2ccccc21 | . | ? | . | . | . | / | / | / | / | /
Cc1ccc(CNC(=O)c2ccc(Cn3c(=O)c4ccccc4n(CC(=O)Nc4ccc(C)cc4C)c3=O)cc2)cc1 | . | 14.1µM | . | . | . | . | . | . | ? | ?
Nc1ccc2c(c1)CN1C(=O)c3ccccc3C1=N2 | / | / | / | / | . | / | / | / | / | /
O=C(NCCCN1CCN(c2ccccc2F)CC1)c1cc2c(Cl)nc3ccccc3c2s1 | . | ? | . | . | . | / | / | / | / | /
Cn1c(=O)c2cc(C(=O)NCCCN3CCN(c4ccc(F)cc4)CC3)sc2c2ccccc21 | . | 19µM | . | . | . | ? | . | . | 34µM | ?
O=C(O)C(O)Cc1ccc(O)c(O)c1 (centres undefined) | / | / | . | / | / | / | / | / | / | /
O=C1COc2ccc(-c3cc(-c4ccc(F)cc4)c4c(n3)-c3ccccc3OC4)cc2N1 | . | 17µM | . | . | . | . | . | . | ? | ?
SMILES | pS6 MEF inh | PMP22 txn | OvCa metastasis | S16 F2sN tox | GALC G270D act | NLuc saturating | NLuc Km ctr | FLuc ctr PMP22 | S16 viab conf | PMP22 txn cnf | others
CCOc1cc(CNCCSc2nnnn2C)ccc1OCc1ccc(Cl)cc1Cl | ? | ? | ? | ? | . | / | / | / | / | /
C[C@@H](N)c1ccc(C(=O)Nc2ccnc3[nH]ccc23)cc1 | / | / | . | / | / | / | / | / | / | /
CN(C)CCN(Cc1ccco1)C(=O)c1cc2c(s1)-c1ccccc1OC2 | 5.21µM | 16.8µM | ? | ? | . | . | . | . | ? | ?
Cc1nc(NC(=O)N2CCC[C@@H]2C(N)=O)sc1-c1csc(C(C)(C)C)n1 | / | / | . | / | / | / | / | / | / | /
CCN(C(=O)c1cc2c(s1)-c1ccccc1OC2)c1cccc(C(F)(F)F)c1 | . | 20µM | . | . | . | ? | . | . | ? | .
O=C(CSc1nc2cc(C(=O)NC3CCCC3)ccc2c(=O)n1CC1CCCO1)c1cccc(Cl)c1 (centres undefined) | . | 14.1µM | . | 28.2µM | . | . | . | . | . | ?
